# Reference: paper PMC11006913
# Where a chain is given by its changes, count along the chain named.
# Experiments:
# Assay in all cases: PBM; 200 nM protein, PBS
# Settings in all cases: dsDNA, one strand shown
# [1] = target: HOXA4 (Homo sapiens, UniProt Q00056 201-287, W262R)
# [2] = target: HOXC9 (Homo sapiens, UniProt P31274 178-260, K195R)
# [3] = target: HOXA2 (Homo sapiens, UniProt O43364 129-215, R185T)
# [4] = target: HOXA4 (Homo sapiens, UniProt Q00056 201-287, R217L)
# [5] = target: HOXC9 (Homo sapiens, UniProt P31274 178-260)
# [6] = target: HOXC9 (Homo sapiens, UniProt P31274 178-260, R193K)
# [7] = target: HOXA2 (Homo sapiens, UniProt O43364 129-215, R185K)
# [8] = target: HOXA4 (Homo sapiens, UniProt Q00056 201-287)
# [9] = target: HOXA2 (Homo sapiens, UniProt O43364 129-215, Y150S)
# [10] = target: HOXA2 (Homo sapiens, UniProt O43364 129-215)
# [11] = target: T1, PAX4 (Homo sapiens, UniProt O43316 9-242, R200K)
# T1 sequence: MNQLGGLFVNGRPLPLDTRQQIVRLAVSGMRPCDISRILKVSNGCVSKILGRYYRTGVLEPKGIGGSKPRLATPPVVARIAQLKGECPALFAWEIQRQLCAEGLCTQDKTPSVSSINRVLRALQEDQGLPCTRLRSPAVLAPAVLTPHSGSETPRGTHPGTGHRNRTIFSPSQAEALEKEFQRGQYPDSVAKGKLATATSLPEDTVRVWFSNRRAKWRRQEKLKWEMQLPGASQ
# [12] = target: T2, PAX4 (Homo sapiens, UniProt O43316 9-242)
# T2 sequence: T1 sequence with K192R
# [13] = target: T3, PAX4 (Homo sapiens, UniProt O43316 9-242, R200Q)
# T3 sequence: T1 sequence with K192Q
# [14] = target: T4, PAX4 (Homo sapiens, UniProt O43316 9-242, F177V)
# T4 sequence: T1 sequence with F169V, K192R
# [15] = target: T5, PAX4 (Homo sapiens, UniProt O43316 9-242, F177Y)
# T5 sequence: T1 sequence with F169Y, K192R
# [16] = target: T6, PAX4 (Homo sapiens, UniProt O43316 9-242, R227W)
# T6 sequence: T1 sequence with K192R, R219W
# [17] = target: HOXA4 (Homo sapiens, UniProt Q00056 201-287, W262F)
# [18] = target: HOXC10 (Homo sapiens, UniProt Q9NYD6 254-340)
# [19] = target: HOXC10 (Homo sapiens, UniProt Q9NYD6 254-340, K271E)
# [20] = target: ALX3 (Homo sapiens, UniProt O95076 139-225, N203Q)
# [21] = target: ALX3 (Homo sapiens, UniProt O95076 139-225)
# [22] = target: ALX3 (Homo sapiens, UniProt O95076 139-225, L168Q)
# [23] = target: HOXC9 (Homo sapiens, UniProt P31274 178-260, R222W)
# [24] = target: ALX3 (Homo sapiens, UniProt O95076 139-225, L168V)
# [25] = target: ALX3 (Homo sapiens, UniProt O95076 139-225, N203S)
# [26] = target: ALX4 (Homo sapiens, UniProt Q9H161 200-286)
# [27] = target: ALX4 (Homo sapiens, UniProt Q9H161 200-286, Q225E)
# Sequence of ALX4 (Homo sapiens, UniProt Q9H161 200-286, Q225E) (Q9H161 200-286 Q225E): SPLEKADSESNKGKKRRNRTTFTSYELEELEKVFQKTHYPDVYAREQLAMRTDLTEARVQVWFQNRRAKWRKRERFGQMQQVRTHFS
# Sequence of HOXA4 (Homo sapiens, UniProt Q00056 201-287, W262F) (Q00056 201-287 W262F): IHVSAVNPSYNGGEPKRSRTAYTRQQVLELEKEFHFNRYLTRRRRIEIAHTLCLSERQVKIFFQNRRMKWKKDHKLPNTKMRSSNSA
# Sequence of HOXA4 (Homo sapiens, UniProt Q00056 201-287, R217L) (Q00056 201-287 R217L): as the sequence (Q00056 201-287 W262F) above, with R17L, F62W counted along it
# Sequence of HOXA4 (Homo sapiens, UniProt Q00056 201-287, W262R) (Q00056 201-287 W262R): as the sequence (Q00056 201-287 W262F) above, with F62R counted along it
# Sequence of HOXA4 (Homo sapiens, UniProt Q00056 201-287) (Q00056 201-287): as the sequence (Q00056 201-287 W262F) above, with F62W counted along it
# Sequence of HOXC10 (Homo sapiens, UniProt Q9NYD6 254-340) (Q9NYD6 254-340): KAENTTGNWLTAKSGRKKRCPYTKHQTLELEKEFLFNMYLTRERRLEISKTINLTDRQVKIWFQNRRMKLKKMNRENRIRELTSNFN
# Sequence of HOXC10 (Homo sapiens, UniProt Q9NYD6 254-340, K271E) (Q9NYD6 254-340 K271E): as the sequence (Q9NYD6 254-340) above, with K18E counted along it
# Sequence of HOXC9 (Homo sapiens, UniProt P31274 178-260, K195R) (P31274 178-260 K195R): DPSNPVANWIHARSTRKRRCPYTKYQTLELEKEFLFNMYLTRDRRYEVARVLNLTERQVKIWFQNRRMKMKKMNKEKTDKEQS
# Sequence of HOXC9 (Homo sapiens, UniProt P31274 178-260) (P31274 178-260): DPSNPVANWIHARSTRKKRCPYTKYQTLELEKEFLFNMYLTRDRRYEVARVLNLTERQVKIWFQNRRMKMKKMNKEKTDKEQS
# Sequence of HOXC9 (Homo sapiens, UniProt P31274 178-260, R193K) (P31274 178-260 R193K): as the sequence (P31274 178-260) above, with R16K counted along it
# Sequence of HOXA2 (Homo sapiens, UniProt O43364 129-215, Y150S) (O43364 129-215 Y150S): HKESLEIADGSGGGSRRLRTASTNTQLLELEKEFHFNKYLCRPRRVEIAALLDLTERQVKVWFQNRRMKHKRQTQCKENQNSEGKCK
# Sequence of ALX3 (Homo sapiens, UniProt O95076 139-225, N203S) (O95076 139-225 N203S): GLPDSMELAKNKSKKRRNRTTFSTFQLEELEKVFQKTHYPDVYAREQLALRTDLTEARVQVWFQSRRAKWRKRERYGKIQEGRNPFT
# Sequence of HOXC9 (Homo sapiens, UniProt P31274 178-260, R222W) (P31274 178-260 R222W): as the sequence (P31274 178-260) above, with R45W counted along it
# Sequence of ALX3 (Homo sapiens, UniProt O95076 139-225, L168Q) (O95076 139-225 L168Q): as the sequence (O95076 139-225 N203S) above, with L30Q, S65N counted along it
# Sequence of HOXA2 (Homo sapiens, UniProt O43364 129-215) (O43364 129-215): as the sequence (O43364 129-215 Y150S) above, with S22Y counted along it
# Sequence of ALX3 (Homo sapiens, UniProt O95076 139-225, L168V) (O95076 139-225 L168V): as the sequence (O95076 139-225 N203S) above, with L30V, S65N counted along it
# Sequence of HOXA2 (Homo sapiens, UniProt O43364 129-215, R185T) (O43364 129-215 R185T): as the sequence (O43364 129-215 Y150S) above, with S22Y, R57T counted along it
# Sequence of HOXA2 (Homo sapiens, UniProt O43364 129-215, R185K) (O43364 129-215 R185K): as the sequence (O43364 129-215 Y150S) above, with S22Y, R57K counted along it
# Sequence of ALX3 (Homo sapiens, UniProt O95076 139-225) (O95076 139-225): as the sequence (O95076 139-225 N203S) above, with S65N counted along it
# Sequence of ALX4 (Homo sapiens, UniProt Q9H161 200-286) (Q9H161 200-286): as the sequence (Q9H161 200-286 Q225E) above, with E26Q counted along it
# Sequence of ALX3 (Homo sapiens, UniProt O95076 139-225, N203Q) (O95076 139-225 N203Q): as the sequence (O95076 139-225 N203S) above, with S65Q counted along it
sequence,measurement,setting,value
ATGAATGA,binding signal,[1],"10.2 upbm affinity estimate (log intensity, higher = more binding, comparable within an allelic series)"
same,binding signal,[2],"11.2 upbm affinity estimate (log intensity, higher = more binding, comparable within an allelic series)"
same,binding signal,[3],"9.4 upbm affinity estimate (log intensity, higher = more binding, comparable within an allelic series)"
same,binding signal,[4],"11.1 upbm affinity estimate (log intensity, higher = more binding, comparable within an allelic series)"
same,binding signal,[5],"11 upbm affinity estimate (log intensity, higher = more binding, comparable within an allelic series)"
same,binding signal,[6],"11.2 upbm affinity estimate (log intensity, higher = more binding, comparable within an allelic series)"
same,binding signal,[7],"11.9 upbm affinity estimate (log intensity, higher = more binding, comparable within an allelic series)"
same,binding signal,[8],"11.5 upbm affinity estimate (log intensity, higher = more binding, comparable within an allelic series)"
same,binding signal,[9],"10.9 upbm affinity estimate (log intensity, higher = more binding, comparable within an allelic series)"
same,binding signal,[10],"9.56 upbm affinity estimate (log intensity, higher = more binding, comparable within an allelic series)"
CCCTGGTC,binding signal,[1],"9.79 upbm affinity estimate (log intensity, higher = more binding, comparable within an allelic series)"
same,binding signal,[11],"9.07 upbm affinity estimate (log intensity, higher = more binding, comparable within an allelic series)"
same,binding signal,[12],"9.08 upbm affinity estimate (log intensity, higher = more binding, comparable within an allelic series)"
same,binding signal,[4],"9.68 upbm affinity estimate (log intensity, higher = more binding, comparable within an allelic series)"
same,binding signal,[13],"9.25 upbm affinity estimate (log intensity, higher = more binding, comparable within an allelic series)"
same,binding signal,[14],"9.22 upbm affinity estimate (log intensity, higher = more binding, comparable within an allelic series)"
same,binding signal,[8],"9.69 upbm affinity estimate (log intensity, higher = more binding, comparable within an allelic series)"
same,binding signal,[15],"9.15 upbm affinity estimate (log intensity, higher = more binding, comparable within an allelic series)"
same,binding signal,[16],"9.21 upbm affinity estimate (log intensity, higher = more binding, comparable within an allelic series)"
same,binding signal,[17],"9.7 upbm affinity estimate (log intensity, higher = more binding, comparable within an allelic series)"
CCCTCTCG,binding signal,[1],"9.84 upbm affinity estimate (log intensity, higher = more binding, comparable within an allelic series)"
same,binding signal,[18],"10.1 upbm affinity estimate (log intensity, higher = more binding, comparable within an allelic series)"
same,binding signal,[4],"9.86 upbm affinity estimate (log intensity, higher = more binding, comparable within an allelic series)"
same,binding signal,[8],"9.81 upbm affinity estimate (log intensity, higher = more binding, comparable within an allelic series)"
same,binding signal,[19],"10.1 upbm affinity estimate (log intensity, higher = more binding, comparable within an allelic series)"
same,binding signal,[17],"9.89 upbm affinity estimate (log intensity, higher = more binding, comparable within an allelic series)"
AGCCACGG,binding signal,[1],"9.87 upbm affinity estimate (log intensity, higher = more binding, comparable within an allelic series)"
same,binding signal,[2],"9.64 upbm affinity estimate (log intensity, higher = more binding, comparable within an allelic series)"
same,binding signal,[4],"9.72 upbm affinity estimate (log intensity, higher = more binding, comparable within an allelic series)"
same,binding signal,[5],"9.71 upbm affinity estimate (log intensity, higher = more binding, comparable within an allelic series)"
same,binding signal,[20],"7.72 upbm affinity estimate (log intensity, higher = more binding, comparable within an allelic series)"
same,binding signal,[6],"9.61 upbm affinity estimate (log intensity, higher = more binding, comparable within an allelic series)"
same,binding signal,[8],"9.87 upbm affinity estimate (log intensity, higher = more binding, comparable within an allelic series)"
same,binding signal,[21],"7.83 upbm affinity estimate (log intensity, higher = more binding, comparable within an allelic series)"
same,binding signal,[22],"7.8 upbm affinity estimate (log intensity, higher = more binding, comparable within an allelic series)"
same,binding signal,[23],"9.71 upbm affinity estimate (log intensity, higher = more binding, comparable within an allelic series)"
same,binding signal,[24],"7.72 upbm affinity estimate (log intensity, higher = more binding, comparable within an allelic series)"
same,binding signal,[17],"9.91 upbm affinity estimate (log intensity, higher = more binding, comparable within an allelic series)"
same,binding signal,[25],"7.74 upbm affinity estimate (log intensity, higher = more binding, comparable within an allelic series)"
CCCGAAGG,binding signal,[1],"9.83 upbm affinity estimate (log intensity, higher = more binding, comparable within an allelic series)"
same,binding signal,[18],"9.96 upbm affinity estimate (log intensity, higher = more binding, comparable within an allelic series)"
same,binding signal,[26],"7.8 upbm affinity estimate (log intensity, higher = more binding, comparable within an allelic series)"
same,binding signal,[27],"8.2 upbm affinity estimate (log intensity, higher = more binding, comparable within an allelic series)"
same,binding signal,[4],"9.81 upbm affinity estimate (log intensity, higher = more binding, comparable within an allelic series)"
same,binding signal,[8],"9.76 upbm affinity estimate (log intensity, higher = more binding, comparable within an allelic series)"
same,binding signal,[19],"9.97 upbm affinity estimate (log intensity, higher = more binding, comparable within an allelic series)"
same,binding signal,[17],"9.93 upbm affinity estimate (log intensity, higher = more binding, comparable within an allelic series)"
